Test [1] concerns the target T1, Ephrin type-B receptor 2 (Homo sapiens) (UniProt P29323).
T1 sequence (whole entry): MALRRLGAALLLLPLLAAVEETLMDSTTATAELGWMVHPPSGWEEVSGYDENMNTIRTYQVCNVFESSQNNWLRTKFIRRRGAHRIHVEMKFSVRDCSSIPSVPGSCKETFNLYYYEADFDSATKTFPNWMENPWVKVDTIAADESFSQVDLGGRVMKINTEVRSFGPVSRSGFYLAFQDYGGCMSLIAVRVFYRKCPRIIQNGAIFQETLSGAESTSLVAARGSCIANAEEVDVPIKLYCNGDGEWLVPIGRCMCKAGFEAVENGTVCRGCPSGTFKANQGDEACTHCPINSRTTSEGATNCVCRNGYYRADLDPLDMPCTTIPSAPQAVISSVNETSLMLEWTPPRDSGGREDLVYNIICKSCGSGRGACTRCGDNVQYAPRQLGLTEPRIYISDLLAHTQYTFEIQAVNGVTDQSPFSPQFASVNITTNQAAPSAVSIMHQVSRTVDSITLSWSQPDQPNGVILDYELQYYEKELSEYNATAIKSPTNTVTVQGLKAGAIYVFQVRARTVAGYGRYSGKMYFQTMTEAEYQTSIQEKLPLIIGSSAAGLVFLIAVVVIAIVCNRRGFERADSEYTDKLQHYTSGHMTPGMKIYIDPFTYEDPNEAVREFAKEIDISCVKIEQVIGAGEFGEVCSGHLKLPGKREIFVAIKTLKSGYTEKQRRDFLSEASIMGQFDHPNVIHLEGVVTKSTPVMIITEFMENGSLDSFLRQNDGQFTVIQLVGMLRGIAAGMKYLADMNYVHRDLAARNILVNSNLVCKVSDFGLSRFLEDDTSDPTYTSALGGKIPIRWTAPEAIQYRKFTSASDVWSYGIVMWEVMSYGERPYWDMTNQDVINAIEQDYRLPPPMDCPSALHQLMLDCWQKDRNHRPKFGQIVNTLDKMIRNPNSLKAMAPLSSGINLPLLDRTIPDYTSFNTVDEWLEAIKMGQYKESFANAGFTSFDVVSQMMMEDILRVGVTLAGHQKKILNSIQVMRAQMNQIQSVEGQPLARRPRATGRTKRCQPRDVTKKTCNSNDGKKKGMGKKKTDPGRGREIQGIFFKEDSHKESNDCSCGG
The conditions noted are these: at 1 µM.

The target of test [2] is T2, Ephrin type-B receptor 3 (Homo sapiens) (UniProt P54753).
T2 sequence (whole entry): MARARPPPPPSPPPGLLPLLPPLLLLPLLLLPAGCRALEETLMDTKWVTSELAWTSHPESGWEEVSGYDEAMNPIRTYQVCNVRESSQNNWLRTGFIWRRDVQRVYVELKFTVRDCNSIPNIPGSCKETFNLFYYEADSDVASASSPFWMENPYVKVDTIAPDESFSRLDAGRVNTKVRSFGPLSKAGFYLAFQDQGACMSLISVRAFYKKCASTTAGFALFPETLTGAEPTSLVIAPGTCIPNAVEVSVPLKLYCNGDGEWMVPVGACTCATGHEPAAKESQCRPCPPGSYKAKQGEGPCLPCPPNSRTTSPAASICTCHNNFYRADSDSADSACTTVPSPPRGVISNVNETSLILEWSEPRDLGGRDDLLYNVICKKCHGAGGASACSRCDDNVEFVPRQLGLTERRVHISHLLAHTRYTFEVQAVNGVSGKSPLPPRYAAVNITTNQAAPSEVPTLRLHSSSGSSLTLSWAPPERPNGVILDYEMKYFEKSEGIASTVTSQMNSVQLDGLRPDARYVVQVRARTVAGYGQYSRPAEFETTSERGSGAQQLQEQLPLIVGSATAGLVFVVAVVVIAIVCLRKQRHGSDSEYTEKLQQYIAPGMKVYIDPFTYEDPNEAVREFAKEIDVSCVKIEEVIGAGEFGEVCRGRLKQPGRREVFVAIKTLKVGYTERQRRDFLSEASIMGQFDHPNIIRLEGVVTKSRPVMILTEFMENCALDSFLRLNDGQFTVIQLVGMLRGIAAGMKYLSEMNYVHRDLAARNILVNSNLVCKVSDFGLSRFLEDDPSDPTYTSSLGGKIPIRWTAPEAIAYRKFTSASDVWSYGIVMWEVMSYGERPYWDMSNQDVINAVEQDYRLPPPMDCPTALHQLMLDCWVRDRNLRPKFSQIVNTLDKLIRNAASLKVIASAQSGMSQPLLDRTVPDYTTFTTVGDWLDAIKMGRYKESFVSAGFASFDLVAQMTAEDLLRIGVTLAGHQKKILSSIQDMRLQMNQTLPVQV
The settings on record: at 0.1 µM.

The target of test [3] is T2, Ephrin type-B receptor 3 (Homo sapiens). The settings on record: at 1 µM.
In test [4] the target is T3, Ephrin type-B receptor 4 (Homo sapiens) (UniProt P54760).
T3 sequence (whole entry): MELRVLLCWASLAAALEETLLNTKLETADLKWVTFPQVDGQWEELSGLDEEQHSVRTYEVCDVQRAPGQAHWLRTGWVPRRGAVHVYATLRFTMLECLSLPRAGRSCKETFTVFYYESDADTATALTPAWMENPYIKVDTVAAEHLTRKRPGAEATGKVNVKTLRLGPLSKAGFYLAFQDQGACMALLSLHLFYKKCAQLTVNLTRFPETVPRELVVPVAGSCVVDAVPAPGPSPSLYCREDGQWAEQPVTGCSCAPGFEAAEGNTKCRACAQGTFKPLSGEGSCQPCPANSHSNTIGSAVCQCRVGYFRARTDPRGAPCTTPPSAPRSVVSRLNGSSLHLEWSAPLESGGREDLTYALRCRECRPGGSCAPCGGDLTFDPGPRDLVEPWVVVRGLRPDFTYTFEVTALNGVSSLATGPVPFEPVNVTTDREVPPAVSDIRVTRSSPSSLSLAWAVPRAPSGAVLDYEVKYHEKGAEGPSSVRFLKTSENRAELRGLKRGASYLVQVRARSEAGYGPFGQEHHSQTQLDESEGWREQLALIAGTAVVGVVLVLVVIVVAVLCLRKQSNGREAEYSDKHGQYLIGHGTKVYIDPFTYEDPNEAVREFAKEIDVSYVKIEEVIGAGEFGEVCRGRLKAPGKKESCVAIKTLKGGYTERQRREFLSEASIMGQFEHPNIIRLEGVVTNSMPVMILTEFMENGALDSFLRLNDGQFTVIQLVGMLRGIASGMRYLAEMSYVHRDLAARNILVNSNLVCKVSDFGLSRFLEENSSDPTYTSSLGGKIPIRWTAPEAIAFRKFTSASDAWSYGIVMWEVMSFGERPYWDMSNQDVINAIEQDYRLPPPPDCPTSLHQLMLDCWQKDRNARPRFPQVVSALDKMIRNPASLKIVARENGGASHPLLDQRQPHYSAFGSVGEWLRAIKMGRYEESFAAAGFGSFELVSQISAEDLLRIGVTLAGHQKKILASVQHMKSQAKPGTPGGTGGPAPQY
The settings on record: at 0.1 µM.

The target of test [5] is T3, Ephrin type-B receptor 4 (Homo sapiens). The conditions noted are these: at 1 µM.
For test [6], the target named is Receptor tyrosine-protein kinase erbB-2 (Homo sapiens) (UniProt P04626). The conditions noted are these: at 0.1 µM.
Receptor tyrosine-protein kinase erbB-2 (Homo sapiens), sequence (P04626 whole entry): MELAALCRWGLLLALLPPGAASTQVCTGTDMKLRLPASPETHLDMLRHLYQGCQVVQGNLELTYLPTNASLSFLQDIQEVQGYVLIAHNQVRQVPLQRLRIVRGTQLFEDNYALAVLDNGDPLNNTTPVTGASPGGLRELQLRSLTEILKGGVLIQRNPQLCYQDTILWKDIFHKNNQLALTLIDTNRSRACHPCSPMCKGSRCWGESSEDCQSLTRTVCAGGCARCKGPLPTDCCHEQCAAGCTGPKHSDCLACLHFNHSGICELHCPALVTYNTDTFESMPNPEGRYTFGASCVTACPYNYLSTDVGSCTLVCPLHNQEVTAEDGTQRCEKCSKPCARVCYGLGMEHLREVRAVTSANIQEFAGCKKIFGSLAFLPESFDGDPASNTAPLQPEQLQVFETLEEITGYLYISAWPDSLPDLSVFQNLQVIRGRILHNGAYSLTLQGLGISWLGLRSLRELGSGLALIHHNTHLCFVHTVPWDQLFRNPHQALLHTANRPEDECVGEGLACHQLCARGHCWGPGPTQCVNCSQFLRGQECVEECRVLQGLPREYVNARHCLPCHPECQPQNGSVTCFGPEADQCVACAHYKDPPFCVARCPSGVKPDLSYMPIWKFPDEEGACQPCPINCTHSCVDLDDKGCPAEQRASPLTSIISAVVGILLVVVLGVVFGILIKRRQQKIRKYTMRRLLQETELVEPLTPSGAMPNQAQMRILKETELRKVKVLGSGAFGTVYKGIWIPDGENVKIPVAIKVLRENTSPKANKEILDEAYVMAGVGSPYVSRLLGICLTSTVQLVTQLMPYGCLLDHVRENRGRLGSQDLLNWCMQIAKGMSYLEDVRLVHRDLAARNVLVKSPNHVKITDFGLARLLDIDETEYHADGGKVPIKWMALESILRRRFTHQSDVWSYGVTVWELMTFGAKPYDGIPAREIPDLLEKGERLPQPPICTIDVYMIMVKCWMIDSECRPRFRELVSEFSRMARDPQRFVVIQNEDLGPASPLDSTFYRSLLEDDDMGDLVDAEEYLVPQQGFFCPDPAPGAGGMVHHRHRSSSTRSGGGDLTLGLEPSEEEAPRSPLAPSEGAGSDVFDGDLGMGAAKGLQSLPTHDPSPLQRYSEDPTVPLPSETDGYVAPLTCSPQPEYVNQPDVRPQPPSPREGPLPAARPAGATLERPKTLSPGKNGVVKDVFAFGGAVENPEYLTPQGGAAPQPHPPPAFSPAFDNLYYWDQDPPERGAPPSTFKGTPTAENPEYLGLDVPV
The target is the same in test [7]. The conditions noted are these: at 1 µM.
Test [8] has as its target Receptor tyrosine-protein kinase erbB-4 (Homo sapiens) (UniProt Q15303). The settings on record: at 0.1 µM.
The target is the same in test [9]. The settings on record: at 1 µM.
For test [10], the target named is Tyrosine-protein kinase Fer (Homo sapiens) (UniProt P16591). The settings on record: at 0.1 µM.
Tyrosine-protein kinase Fer (Homo sapiens), sequence (P16591 whole entry, looked up): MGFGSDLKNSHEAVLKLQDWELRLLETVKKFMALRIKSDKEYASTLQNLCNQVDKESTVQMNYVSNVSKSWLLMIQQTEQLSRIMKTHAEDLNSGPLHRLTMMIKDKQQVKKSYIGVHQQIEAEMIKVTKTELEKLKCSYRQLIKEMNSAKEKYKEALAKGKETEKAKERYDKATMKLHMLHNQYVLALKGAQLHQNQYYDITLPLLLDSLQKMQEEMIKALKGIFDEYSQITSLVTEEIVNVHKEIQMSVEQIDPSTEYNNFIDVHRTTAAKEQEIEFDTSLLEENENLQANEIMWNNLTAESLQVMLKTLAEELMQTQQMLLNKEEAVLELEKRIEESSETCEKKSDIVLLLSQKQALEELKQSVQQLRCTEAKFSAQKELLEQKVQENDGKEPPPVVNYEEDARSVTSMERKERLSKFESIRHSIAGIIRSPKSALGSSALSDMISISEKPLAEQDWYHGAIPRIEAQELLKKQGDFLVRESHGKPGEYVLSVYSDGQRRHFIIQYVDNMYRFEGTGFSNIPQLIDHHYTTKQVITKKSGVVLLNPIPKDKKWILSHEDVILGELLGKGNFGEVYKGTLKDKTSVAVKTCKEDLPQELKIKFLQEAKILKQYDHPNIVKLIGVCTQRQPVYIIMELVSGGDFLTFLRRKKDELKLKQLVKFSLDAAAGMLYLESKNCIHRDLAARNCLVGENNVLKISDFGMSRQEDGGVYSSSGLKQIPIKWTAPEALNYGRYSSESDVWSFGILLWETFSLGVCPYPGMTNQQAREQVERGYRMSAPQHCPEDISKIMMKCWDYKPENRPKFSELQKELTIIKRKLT
The target is the same in test [11]. The conditions noted are these: at 1 µM.
The target of test [12] is Tyrosine-protein kinase Fes/Fps (Homo sapiens) (UniProt P07332). The settings on record: at 0.1 µM.
For test [13] the target is unchanged. The settings on record: at 1 µM.
In test [14] the target is Fibroblast growth factor receptor 1 (Homo sapiens) (UniProt P11362). The settings on record: at 0.1 µM.
For test [15] the target is unchanged. The settings on record: at 1 µM.
Test [16] has as its target Fibroblast growth factor receptor 2 (Homo sapiens) (UniProt P21802). The settings on record: at 0.1 µM.
Test [17] has the same target. The settings on record: at 1 µM.
In test [18] the target is Fibroblast growth factor receptor 3 (Homo sapiens) (UniProt P22607). The conditions noted are these: at 0.1 µM.
For test [19] the target is unchanged. The conditions noted are these: at 1 µM.
The target of test [20] is Fibroblast growth factor receptor 4 (Homo sapiens) (UniProt P22455). The settings on record: at 0.1 µM.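 Also: values are mean percent inhibition of FGFR4.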
Fibroblast growth factor receptor 4 (Homo sapiens), sequence (P22455 22-802 limits assumed): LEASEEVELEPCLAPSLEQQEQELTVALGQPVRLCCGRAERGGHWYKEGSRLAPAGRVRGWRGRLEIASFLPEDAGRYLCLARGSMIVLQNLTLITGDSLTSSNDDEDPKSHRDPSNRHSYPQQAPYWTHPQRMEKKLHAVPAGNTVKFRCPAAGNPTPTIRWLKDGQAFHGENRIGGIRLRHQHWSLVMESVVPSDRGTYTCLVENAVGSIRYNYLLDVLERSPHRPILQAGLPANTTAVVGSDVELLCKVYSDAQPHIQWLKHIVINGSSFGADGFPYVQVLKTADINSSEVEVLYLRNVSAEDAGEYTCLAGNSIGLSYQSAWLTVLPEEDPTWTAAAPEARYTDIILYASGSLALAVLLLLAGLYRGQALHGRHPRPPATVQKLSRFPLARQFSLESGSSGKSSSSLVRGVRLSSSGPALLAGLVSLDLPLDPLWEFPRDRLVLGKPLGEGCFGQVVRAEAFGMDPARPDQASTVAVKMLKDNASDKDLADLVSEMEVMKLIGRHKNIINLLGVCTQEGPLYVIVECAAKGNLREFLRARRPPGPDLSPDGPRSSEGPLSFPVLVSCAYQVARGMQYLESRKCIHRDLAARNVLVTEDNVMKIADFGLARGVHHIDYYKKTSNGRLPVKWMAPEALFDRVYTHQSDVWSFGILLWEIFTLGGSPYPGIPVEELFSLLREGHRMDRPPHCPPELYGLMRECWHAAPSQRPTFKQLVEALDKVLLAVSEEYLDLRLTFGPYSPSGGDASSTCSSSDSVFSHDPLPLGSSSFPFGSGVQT

Experimental findings from ChEMBL document CHEMBL1961873, “Compounds: GSK PKIS; Assays: Nanosyn kinase panel” (2012) are described below.

Molecules are shown by their SMILES.

Receptor tyrosine-protein kinase erbB-4 (Homo sapiens), sequence (Q15303 whole entry): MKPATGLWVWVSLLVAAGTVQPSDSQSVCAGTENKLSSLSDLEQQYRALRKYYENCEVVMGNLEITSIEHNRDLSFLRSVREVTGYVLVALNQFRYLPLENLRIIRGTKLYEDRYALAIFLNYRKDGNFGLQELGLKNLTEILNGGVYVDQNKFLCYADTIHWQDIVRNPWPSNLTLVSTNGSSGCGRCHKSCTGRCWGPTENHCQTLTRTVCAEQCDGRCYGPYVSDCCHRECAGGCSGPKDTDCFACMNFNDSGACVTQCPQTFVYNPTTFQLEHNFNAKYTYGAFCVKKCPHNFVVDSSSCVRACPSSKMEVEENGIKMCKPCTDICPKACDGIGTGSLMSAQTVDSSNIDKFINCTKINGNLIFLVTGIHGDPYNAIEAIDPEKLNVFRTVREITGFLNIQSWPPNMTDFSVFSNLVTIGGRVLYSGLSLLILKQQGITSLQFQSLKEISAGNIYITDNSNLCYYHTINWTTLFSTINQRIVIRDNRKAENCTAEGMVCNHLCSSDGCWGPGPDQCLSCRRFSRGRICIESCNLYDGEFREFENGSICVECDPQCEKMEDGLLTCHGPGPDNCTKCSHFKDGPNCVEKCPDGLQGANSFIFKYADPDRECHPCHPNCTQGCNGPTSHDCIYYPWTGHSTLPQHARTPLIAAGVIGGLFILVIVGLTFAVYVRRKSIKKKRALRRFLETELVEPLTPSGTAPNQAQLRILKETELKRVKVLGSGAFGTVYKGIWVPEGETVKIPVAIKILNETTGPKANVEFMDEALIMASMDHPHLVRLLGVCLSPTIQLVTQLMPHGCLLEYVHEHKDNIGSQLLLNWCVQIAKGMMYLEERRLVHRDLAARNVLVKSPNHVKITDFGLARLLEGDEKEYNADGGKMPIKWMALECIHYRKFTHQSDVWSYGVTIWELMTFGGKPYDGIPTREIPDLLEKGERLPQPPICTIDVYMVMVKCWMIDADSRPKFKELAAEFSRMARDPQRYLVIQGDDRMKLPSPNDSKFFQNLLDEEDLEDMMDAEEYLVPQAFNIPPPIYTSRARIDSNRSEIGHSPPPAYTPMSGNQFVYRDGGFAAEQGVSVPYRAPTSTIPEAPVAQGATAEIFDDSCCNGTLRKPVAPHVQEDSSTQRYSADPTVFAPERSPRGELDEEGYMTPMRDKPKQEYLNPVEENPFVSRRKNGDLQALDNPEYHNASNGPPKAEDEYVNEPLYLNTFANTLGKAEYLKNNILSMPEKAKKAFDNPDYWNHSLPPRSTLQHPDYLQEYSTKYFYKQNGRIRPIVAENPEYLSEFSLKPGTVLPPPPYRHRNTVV
Fibroblast growth factor receptor 2 (Homo sapiens), sequence (P21802 22-821 limits assumed): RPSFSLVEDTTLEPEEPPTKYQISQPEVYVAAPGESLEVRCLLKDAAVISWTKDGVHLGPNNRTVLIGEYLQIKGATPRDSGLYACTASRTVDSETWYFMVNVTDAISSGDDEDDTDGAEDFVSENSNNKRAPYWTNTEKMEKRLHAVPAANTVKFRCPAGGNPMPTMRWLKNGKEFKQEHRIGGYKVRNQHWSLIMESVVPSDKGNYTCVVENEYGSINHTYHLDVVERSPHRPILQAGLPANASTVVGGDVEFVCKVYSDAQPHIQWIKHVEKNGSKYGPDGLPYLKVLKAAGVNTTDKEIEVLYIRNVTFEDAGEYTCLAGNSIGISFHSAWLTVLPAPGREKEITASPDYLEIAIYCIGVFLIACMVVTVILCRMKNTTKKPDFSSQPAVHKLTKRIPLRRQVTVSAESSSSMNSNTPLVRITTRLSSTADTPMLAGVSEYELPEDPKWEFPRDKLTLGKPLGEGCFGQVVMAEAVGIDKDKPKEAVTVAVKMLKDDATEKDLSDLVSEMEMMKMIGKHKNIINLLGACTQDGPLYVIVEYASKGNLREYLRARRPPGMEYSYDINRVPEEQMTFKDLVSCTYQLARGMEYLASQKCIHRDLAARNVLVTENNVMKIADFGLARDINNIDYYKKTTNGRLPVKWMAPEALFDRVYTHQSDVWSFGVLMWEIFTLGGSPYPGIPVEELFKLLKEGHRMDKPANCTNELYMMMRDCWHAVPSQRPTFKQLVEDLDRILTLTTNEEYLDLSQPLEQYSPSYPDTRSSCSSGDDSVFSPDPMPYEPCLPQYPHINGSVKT

As a reminder, the inhibition is the drop in the measured response relative to a control, in per cent. `C[C@@H](Oc1cc(-n2cnc3ccc(OC4CCN(C)CC4)cc32)sc1C(N)=O)c1ccccc1Cl`: the inhibition in test [1] was 7.99%; in test [2], -1.42%; in test [3], -0.38%; in [4] it was -3.06%; in test [5] it was -1.28%; in [6], 2.36%. Moreover, the inhibition came to 2.65% in [7]; 1.1% in test [8]; 6.83% in test [9]; 3.05% in test [10]; 3.96% in [11]; 2.48% in test [12]. Further, the inhibition came out at 3.52% in test [13]; 2.78% in test [14]; 9.26% in test [15]; 4.51% in test [16]; 8.58% in [17]; 4.86% in test [18]. For the same molecule, the inhibition in test [19] is 9.86%; in test [20], -0.28%.
Regarding `O=C(NCC1CC1)c1ccc(-c2cccc(C(=O)NC3CC3)c2)cc1`, the inhibition in test [1] is 11.8%; in test [2], 3.55%; in test [3], 2.98%; in test [4] it was 1.37%; in test [5], 1.03%; in [6], -0.54%. Moreover, the inhibition in test [7] was 1.1%; in [8] it was 16.7%; in test [9], 6.05%; in test [10], 0.26%; in [11], -1.83%; in test [12], 1.39%. For the same molecule, the inhibition in [13] was 1.59%; in test [14], 2.86%; in test [15], 8.03%; in test [16] it was 3.33%; in test [17] it was 10.1%; in [18], 4.92%. Further, the inhibition was 9.43% in test [19] and -0.02% in test [20].
In the case of `O=C(Nc1n[nH]c2nc(-c3ccco3)ccc12)C1CC1`, the inhibition was 12.7% in test [1]; 3.53% in test [2]; 2.4% in [3]; 0.45% in test [4]; 4.02% in test [5]; 0.39% in test [6]. In addition, the inhibition in [7] amounted to 0.71%; in [8] it was 2.93%; in test [9], 2%; in test [10] it was 0.52%; in [11], 2.89%; in test [12], 1.02%. The inhibition was 1.51% in [13]; 2.13% in test [14]; 2.39% in test [15]; -0.33% in [16]; 5.26% in test [17]; 1.13% in test [18]. The inhibition stood at 3.83% in test [19] and 2.11% in test [20].
As to `CCS(=O)(=O)c1ccc(OC)c(Nc2ncc(-c3cccc(-c4ccccc4F)c3)o2)c1`, the inhibition in test [1] was 11.9%; in [2], 2.15%; in test [3], 0.93%; in test [4], 0.78%; in test [5], 8.8%; in test [6], -0.34%. For the same molecule, the inhibition was 2.22% in [7]; 5.89% in test [8]; 15.2% in test [9]; 0.83% in test [10]; 2.29% in [11]; -0.07% in [12]. Moreover, the inhibition in test [13] amounted to 0.23%; in [14], 6.92%; in test [15] it was 40%; in [16] it was 29.3%; in test [17] it was 60.6%; in test [18] it was 29.3%. For the same molecule, the figures for the inhibition in test [19] and in test [20] were 65.5% and 3.01%, respectively.
For `CCc1nccc2c1nc(-c1nonc1N)n2CC`, the inhibition was -7.41% in test [1]; 2.73% in test [2]; -3.8% in test [3]; 1.19% in test [4]; 1.5% in [5]; -0.18% in [6]. In addition, the inhibition was -3.91% in [7]; 8.55% in [8]; 9.58% in test [9]; 5.29% in test [10]; 7.31% in [11]; 0.14% in test [12]. The inhibition was 1.26% in test [13]; -0.52% in test [14]; -4.23% in test [15]; -1.59% in test [16]; 3.19% in [17]; -0.24% in [18]. Also, the inhibition is 2.1% in [19] and -1.31% in test [20].
Regarding `NS(=O)(=O)c1ccc(N/N=C2\C(=O)Nc3ccc(C(=O)NCCCn4ccnc4)cc32)cc1`, the inhibition was 13.3% in test [1]; 5.75% in [2]; 4.37% in [3]; 1.61% in test [4]; 5.27% in test [5]; 4.39% in test [6]. For the same molecule, the inhibition in test [7] was determined as 5.69%; in test [8], 8.45%; in test [9] it was 14.6%; in test [12], 2.9%; in test [13], 3.18%; in test [14], 1.31%. In addition, the inhibition in test [15] was 4.32%; in test [16] it was 3.11%; in test [17], 8.85%; in test [18], 4.75%; in [19] it was 5.37%; in [20], -9.93%.
Consider `Fc1ccc(-c2ncn(CCCN3CCOCC3)c2-c2ccncc2)cc1`, for which the inhibition is -5.28% in [1]; 2.51% in [2]; -2.79% in [3]; 0.93% in test [4]; -0.14% in [5]; -0.2% in [6]. The inhibition in test [7] is -6.58%; in test [8] it was 4.44%; in test [9], 4.14%; in test [10], 0.26%; in test [11] it was -1.08%; in test [12], -0.1%. The inhibition was -0.6% in test [13]; 0.01% in test [14]; -2.73% in [15]; -1.34% in [16]; 2.45% in [17]; 0.86% in test [18]. Also, the inhibition in test [19] was 2.18%; in test [20], -3%.
